# Data taken from PubChem BioAssay AID751 (NMMLSC, 2007).
# Hit rate of the full screen: of about 24,000 compounds, about 40 (0.2%) were called active. This excerpt belongs to a sample that is enriched for actives. A number with no mark means an inactive call.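 The calls were made as follows: active = inhibition of disassembly above about 33% (limit read from the data); inconclusive = likely self-fluorescent, control bead median signal at least 40; inactive = the rest.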
# Test system: 26S proteasome (yeast, GFP-tagged, ATP-dependent disassembly)
# Assay: inhibitors of ATP-driven 26S proteasome dissociation, primary screen, biochemical, bead-based flow cytometry, GFP-tagged proteasome (AID 751);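 also: plate controls were ATP control with full disassembly for no effect and ATP-gamma-S intact proteasomes for full effect; higher percent means more bead fluorescence retained so stronger block of disassembly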
# Conditions: anti-FLAG beads, hits give high values, concentration not given here
row,Structure (SMILES),inhibition of disassembly
1,CCOc1ccc(CC(=O)Nc2ccc(S(=O)(=O)Nc3cc(C)on3)cc2)cc1OCC,1.32%
2,C=CCOc1ccc(C2/C(=C(\O)c3c(C)[nH]c(C(=O)OC)c3C)C(=O)C(=O)N2CCN(C)C)cc1 (stereo unspecified),-2.37%
3,CCn1c(SCC(=O)Nc2nccs2)nnc1-c1ccncc1,1.46%
4,CCOC(=O)c1ccc(NC(=O)CS(=O)(=O)c2cn(CC)c3ccccc23)cc1,-1.63%
5,COc1cccc(N2C(=O)C3CCCN3C2c2ccc(F)cc2)c1 (stereo unspecified),137% (active)
6,O=C(NCc1cccs1)c1ccc2c(c1)ncn2C1CCCC1,0.01%
7,Nc1nonc1C(=O)NCCc1ccccc1,-0.31%
8,CCOc1cc(S(=O)(=O)NCc2ccc3c(c2)OCO3)ccc1F,-0.11%
9,O=C(Cc1nn[nH]n1)NCCC1=CCCCC1,3.56%
10,Cc1ccc(C(CC(=O)O)Nc2nc(N3CCCCC3)nc(N3CCCCC3)n2)cc1 (stereo unspecified),0.5%
11,CN(C)S(=O)(=O)c1cccc(C(=O)Nc2cccnc2)c1,0.3%
12,O=C1CC(c2cccc(Br)c2)C2=C(CCCC2=O)N1 (stereo unspecified),2.93%
13,CC(=O)Nc1nonc1-c1nc2ccccc2n1Cc1ccccn1,5.18%
14,CC(=O)NC1CC2CCCC(C1)N2CC(=O)Nc1ccccc1 (stereo unspecified),-0.95%
15,COc1ccc(NC(=O)CN2CCN(S(=O)(=O)c3ccc(F)cc3)CC2)cc1Cl,0.32%
16,Cc1nnc(SCC(=O)N(C(C)C)C(C)C)nc1C,0.76%
17,COC(=O)C1C(=O)c2c([nH]c(C(=O)OCCSC)c2C)CC1C (stereo unspecified),-0.89%
18,COc1ccc(C(=O)N(CCN2CCOCC2)CC(=O)NC2CCCC2)cc1OC,1%
19,COc1ccccc1-c1nc(C(F)(F)F)c(OC)o1,-0.84%
20,CCOC(=O)Cn1c(=O)oc2cc(S(=O)(=O)NCC3CCCO3)ccc21 (stereo unspecified),-1.43%
21,CNC(=O)Nc1cc(C(C)(C)C)no1,-0.8%
22,CCOC(=O)N1CCC(Nc2c(NCCCN3CCN(c4ccc(OC)cc4)CC3)c(=O)c2=O)CC1,1.14%
23,CCS(=O)(=O)N1CCC(C(=O)N2CCN(c3ccccc3)CC2)CC1,0.05%
24,COC(=O)c1oc2ccc(Br)cc2c1NC(C)=O,0.425%

row,Structure (SMILES),inhibition of disassembly
1,Brc1cnc(N2CCCC2)nc1N1CCCCC1,-0.98%
2,CCOC(=O)C1CCCN(C(=O)Cn2ncc3c(=O)oc4ccc(C)cc4c32)C1 (stereo unspecified),-1.55%
3,Cc1nc2ccc(S(=O)(=O)NC(C(=O)N3CCCCCC3)C(C)C)cc2s1 (stereo unspecified),0%
4,CC(=O)Nc1ccc(NS(=O)(=O)c2cc(C)sc2C)cc1,1.22%
5,CCCN(CCC)CCNC(=O)c1cc2c(C)nc3ccccc3c2o1,5.25%
6,CCOC(=O)C1C(=O)C=C(c2ccc(OC)cc2)CC1c1ccco1 (stereo unspecified),-0.2%
7,COc1ccc(CCNC(=O)CCCCn2c(=O)[nH]c3ccccc3c2=O)cc1OC,-2.22%
8,CCCNC(=O)Nc1ccccc1C(=O)Nc1ccc(OC)cc1,0.82%
9,Cc1ccccc1N1CC(c2nc3ccccc3[nH]2)CC1=O (stereo unspecified),2.43%
10,O=C(c1cc(-c2ccccc2O)on1)N1CCCC1,3.8%
11,COc1ccccc1CNC(=O)CCCn1c(=O)c2ccccc2n(CC(=O)NC2CCCC2)c1=O,-1.05%
12,O=C(CCCCn1c(=O)[nH]c2ccccc2c1=O)NCc1ccc2c(c1)OCO2,1.45%
13,CCOC(=O)C1CCN(C(=O)c2oc3ccc(S(=O)(=O)N4CCCCCC4)cc3c2C)CC1,0.89%
14,Cn1c(=O)[nH]c(=O)c2c1nc(N(CCO)Cc1ccccc1)n2Cc1ccccc1Cl,0.72%
15,Cc1nnc(SCCCn2c(N3CCCCC3)nc3c2c(=O)[nH]c(=O)n3C)s1,-3.02%
16,Cc1cc(=O)n2nc(N3CCCC(C(=O)NCCC4=CCCCC4)C3)sc2n1 (stereo unspecified),-1.75%
17,O=C(CN1CCN(C(=O)c2cccc(F)c2)CC1)Nc1ccccc1F,2.43%
18,CCOc1ccc(N(CC(=O)NCc2ccc(OC)cc2)S(=O)(=O)c2c(C)noc2C)cc1,-1.57%
19,Cc1cc(C)c(C)c(S(=O)(=O)Nc2ccc(O)cc2)c1C,0.6%
20,Cc1cccc(NC(=O)CSc2nc3c(c(=O)[nH]2)CCC3)c1C,0.47%
21,Cn1cccc1Cc1nnc(SCC(=O)NCc2ccc3c(c2)OCO3)n1CCc1ccccc1,1.04%
22,O=C(CN1C(=O)C2C3C=CC(C3)C2C1=O)NCCc1ccccc1Cl (stereo unspecified),-3.34%
23,CCOC(=O)Cn1c(=O)oc2cc(S(=O)(=O)N(C)Cc3ccco3)ccc21,0.3%
24,Cc1ccc(C2CC(=O)NC(SCC(=O)OCc3ccccc3)=C2C#N)o1 (stereo unspecified),-1.12%

row,Structure (SMILES),inhibition of disassembly
1,O=C(Cn1nnc(-c2ccc(CN3CCOCC3)cc2)n1)NC1CCCCC1,0.56%
2,O=S(=O)(NCc1ccccc1Cl)c1cnc[nH]1,1.99%
3,C#CC(C)(C)NC(=O)CSc1nc2c(c(=O)n(C)c(=O)n2C)n1CCCC,0.06%
4,CN(C)CCCNC(=O)c1ccc2[nH]c3ccccc3c2c1,-0.71%
5,O=C(CSc1nc2[nH]ncc2c(=O)n1-c1ccccc1)N1CCCc2ccccc21,3.12%
6,O=c1c2[nH]c3ccc(Cl)cc3c2ncn1Cc1ccccn1,-0.64%
7,O=C(O)c1ccc(NC(=O)c2cccs2)cc1,-9.2%
8,CC(c1nnc(SCC(=O)Nc2sccc2C#N)n1-c1ccc(Cl)cc1)N(C)C (stereo unspecified),0.73%
9,Cc1ccc(C(c2sc3nc(C)nn3c2O)N2CCN(c3ccccc3)CC2)cc1 (stereo unspecified),-0.53%
10,O=C(Nc1nsc(-c2ccccc2)n1)c1ccncc1,-0.11%
11,COc1ccc(CCNC(=O)c2ccc3c(c2)NC(=O)C(N2CCOCC2)S3)cc1OC (stereo unspecified),7.35%
12,COc1ccc(CN(C(=O)c2cccs2)c2nccs2)cc1OC,0.76%
13,Cc1ccc(N(C(=O)CC2NC(=O)NC2=O)C2(C(=O)NC3CCCC3)CCCCC2)cc1 (stereo unspecified),-0.11%
14,Cc1ccc(-n2ncc3c(=O)[nH]cnc32)c(C)c1,-2.48%
15,COc1ccc(N2C(=O)C3CCCN3C2c2cccc(OC)c2)cc1 (stereo unspecified),0.89%
16,CCCCC(=O)Nc1cc(C)c2c(=O)oc3ccccc3c2n1,-3.04%
17,CCOC(=O)C1CCN(C(=O)Cc2c(C(=O)O)[nH]c3ccccc23)CC1,1.78%
18,Fc1ccc2nc(N3CCCCC3)sc2c1,0.07%
19,Cc1ncn(C23CC4CC(CC(O)(C4)C2)C3)n1,-1.21%
20,O=C1c2cccnc2C(=O)N1Cc1cccs1,-1.73%
21,N#CCCn1ncc2ccccc21,-0.94%
22,CCN(CC)CCNC(=O)C1c2ccccc2C(=O)N(C)C1c1cn(C)c2ccccc12 (stereo unspecified),-2.19%
23,CCOCC(=O)Nc1sc2c(c1C(=O)OCC)CCCC2,1.13%
24,O=C1c2ccncc2C(=O)N1C1CCCCC1,-0.82%

row,Structure (SMILES),inhibition of disassembly
1,Cn1c(COc2ccc(Cl)cc2)nc2ccccc2c1=O,-1.78%
2,Cc1ccc(-c2nc(CS(=O)CC(=O)N3CCN(c4ncccn4)CC3)c(C)o2)cc1 (stereo unspecified),4.64%
3,COc1cccc(NC(=O)Cn2cnc3sc(C)c(S(=O)(=O)N4CCN(C)CC4)c3c2=O)c1,-0.73%
4,CC(C)C1N=C2c3ccccc3N=C(SCC(=O)c3ccc(O)c(O)c3)N2C1=O (stereo unspecified),-7.17%
5,CC(C)CNC(=O)c1cc(-c2ccc(Br)cc2)on1,-0.25%
6,CCCCN(CC)C(=O)CN(C)S(=O)(=O)c1cccc2nsnc12,-0.83%
7,Cc1ccc(NC(=O)C2CC(c3ccc(F)cc3)=NO2)cc1 (stereo unspecified),0.38%
8,Fc1ccc2nc(Nc3nc4c(s3)CCCC4)sc2c1,96.9% (active)
9,CCOc1ccc(C2C(C(=O)NC)=C(C)Nc3nc4ccccc4n32)cc1OC (stereo unspecified),-0.82%
10,CCOC(=O)c1c(C)oc2ccc(OCC(=O)N(CC)CC)cc12,0.35%
11,CNC(=O)c1ccc2nc(NC(C)=O)sc2c1,3.41%
12,COc1ccc(CCNC(=O)c2cc(-c3ccc4c(c3)OCO4)on2)cc1OC,-0.34%
13,COC(=O)c1ccccc1NC(=O)c1cncc(Br)c1,1.29%
14,Cc1cc(C(=O)NCCCc2ccccc2)no1,0.81%
15,CCOC(=O)Cc1csc(NC(=O)CN(C)S(=O)(=O)c2ccc3c(c2)CCC(=O)N3)n1,0.365%
16,CCOCCc1c(O)nc(SCC(=O)NCc2ccco2)[nH]c1=O,-2.18%
17,COc1ccc(CC(=O)Nc2c3c(nn2-c2cccc(Cl)c2)CS(=O)C3)cc1 (stereo unspecified),-0.575%
18,Cc1nn(-c2ccccc2)c2[nH]c(C(F)(F)F)cc(=O)c12,0.28%
19,CC12CN3CC(C)(CN(C1)C3c1ccc(Cl)cc1Cl)C2=O (stereo unspecified),1.12%
20,COc1ccc(N2C(=O)C3CCCN3C2c2cc(OC)c(OC)cc2OC)cc1 (stereo unspecified),1.25%
21,COc1ccc(C2C(C(=O)Nc3ccccc3OC)=C(C)Nc3nnnn32)c(OC)c1 (stereo unspecified),-0.27%
22,Cc1oc(-c2cccc(Cl)c2)[n+]([O-])c1C,-1.38%
23,CCC1Oc2ccc(Cl)cc2N(CC(=O)O)C1=O (stereo unspecified),-0.77%
24,CCOC(=O)CN1C(=O)C(O)(CC(=O)c2ccccn2)c2ccccc21 (stereo unspecified),0.68%
